Screening data deposited in PubChem by National Center for Advancing Translational Sciences (NCATS).
L3MBTL1 block: qHTS Assay for the Inhibitors of L3MBTL1 | Potency, µM (top dose mostly 57.1 µM), for inactives: at the highest dose activity, negative = inhibition, most hits filed as inhibitors | AlphaScreen L3MBTL1–H3K9me1 peptide binding | Lethal(3)malignant brain tumor-like protein 1 (Homo sapiens), Q9Y468 | actives 0.66% (n = 230,000); note: % is set by controls: 0 for no effect and ±100 for the full control effect; nearly all actives have a fitted effect of over 60% in size
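Displacement of a biotinylated histone H3(1-15) peptide monomethylated at Lys9 (75 nM) from L3MBTL1 (50 nM) was measured by AlphaScreen after a 30 min room-temperature compound incubation; cefsulodin titration served as intraplate control.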
G9a block: qHTS Assay for Inhibitors of Histone Lysine Methyltransferase G9a | G9a H3K9 monomethylation, AlphaScreen, 2 h | Histone-lysine N-methyltransferase EHMT2 (Homo sapiens), Q96KQ7 | Potency, µM (series often up to 102 µM), inactives show top-dose activity, negative = inhibition, hits mostly inhibitors | actives 8.8% (n = 350,000); note: % is set by controls: 0 for no effect and ±100 for the full control effect; nearly all actives have a fitted effect of over 75% in size
Target sequence (Q96KQ7 913-1193 limits assumed): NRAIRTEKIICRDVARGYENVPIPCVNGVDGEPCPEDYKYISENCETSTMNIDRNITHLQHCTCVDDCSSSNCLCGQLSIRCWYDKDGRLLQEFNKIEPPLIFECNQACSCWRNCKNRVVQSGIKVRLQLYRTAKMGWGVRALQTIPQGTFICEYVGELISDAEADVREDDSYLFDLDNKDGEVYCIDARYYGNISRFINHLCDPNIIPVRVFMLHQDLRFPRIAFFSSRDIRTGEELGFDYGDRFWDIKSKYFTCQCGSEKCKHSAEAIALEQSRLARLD
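Methyltransferase reactions run at room temperature for 2 h (20 nM enzyme, 500 nM biotin-H3K9 peptide, 20 uM SAM) after a 15 min compound preincubation; product detected by AlphaScreen beads and anti-H3K9me1 antibody.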
HP1b binding inh: HTS for Inhibitors of HP1-beta Chromodomain Interactions with Methylated Histone Tails. actives 0.56% (n = 390,000). Potency, µM (series often up to 114 µM), inactives show at the highest dose activity change, negative = inhibition, hits mostly inhibitors. AlphaScreen HP1-beta / biotin-H3K9me3 peptide binding. Chromobox protein homolog 1 (Homo sapiens), P83916; note: nearly all actives have a fitted effect of over 70% in size
Target sequence (P83916 whole entry, looked up): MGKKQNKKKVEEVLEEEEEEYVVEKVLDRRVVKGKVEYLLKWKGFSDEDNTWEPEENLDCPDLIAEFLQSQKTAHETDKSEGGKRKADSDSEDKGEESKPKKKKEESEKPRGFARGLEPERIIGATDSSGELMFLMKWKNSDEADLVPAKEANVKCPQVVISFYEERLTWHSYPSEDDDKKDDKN
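AlphaScreen: HP1-beta (50 nM) preformed 30 min with biotin-H3(1-18)K9me3 peptide (50 nM) in PBS pH 7.4, 0.01% Tween-20. Compound added for 30 min at RT, then streptavidin donor/nickel chelate acceptor beads (10 ug/mL) for 30 min.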
BAZ2B block: qHTS Assay for Inhibitors of BAZ2B; actives 4.4% (n = 360,000); AlphaScreen BAZ2B-H3K14Ac peptide displacement; Potency, µM (series often up to 114 µM), without a hit: at the highest dose activity change, negative = inhibition, hits mostly inhibitors; AID 504333, 2011; Bromodomain adjacent to zinc finger domain protein 2B (Homo sapiens), Q9UIF8; note: % is set by controls: 0 for no effect and ±100 for the full control effect; nearly all actives have a fitted effect of over 60% in size
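BAZ2B (50 nM) with biotin-H3(5-23)K14Ac peptide (50 nM) in PBS pH 7.4, 0.01% Tween-20, preformed 30 min, then compound 30 min at room temperature; top concentration 110uM. AlphaScreen streptavidin donor/nickel chelate acceptor beads (10 ug/mL final), 20 min dark, signal read.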
JMJD2A Tudor inh: qHTS Assay for Inhibitors of JMJD2A-Tudor Domain; actives 4.4% (n = 390,000); Lysine-specific demethylase 4A (Homo sapiens), O75164; AlphaScreen JMJD2A-Tudor / H3K4me3 peptide binding; Potency, µM (doses to about 114 µM), inactives show at the highest dose activity change, negative = inhibition, usual class: inhibitors; note: % is set by controls: 0 for no effect and ±100 for the full control effect; nearly all actives have a fitted effect of over 50% in size
Numbers without * were called inactive; ? = inconclusive; . = no result shown; [ ] = remark or other dose. Sampled rows, rich in hits. Any-hit rate of the full collection: about 11%. Calls come from the whole dose curve; as a rule, active = well fitted inhibition curve with a large enough effect; inconclusive = small, poorly fitted or top-dose-only effect; inactive = no such curve, though single readings can be large or run the other way. Potency is the fitted concentration of half-maximal effect.

SMILES	L3MBTL1 block	G9a block	HP1b binding inh	BAZ2B block	JMJD2A Tudor inh
S=C(Nc1cccc(Cl)c1)N1CCN(c2ccccn2)CC1	3.0%	.	37.8%	5.8%	-11.8%
Clc1ccccc1Nc1nc(-c2cccnc2)cs1	-12.2%	-12.5%[12.7 µM]	-15.7%	56.2µM*	-25.0%
CC1CCN(S(=O)(=O)c2ccc(C(=O)Nc3nnc(C4CC4)o3)cc2)CC1	.	26.1%	56.6%	50.1µM*	0.8%
Cc1ccc(NC(=O)CSc2nc3ccccc3nc2Cc2ccccc2)c(C)c1	.	-1.7%[59 µM]	20.8%[57 µM]	0.3%	-11.4%
Cc1cccc(C)c1N=Nc1c(C)cc(O)cc1C	-27.5%	35.5µM*	?	17.8µM*	20µM*
Fc1ccccc1-n1[nH]nnc1=S	.	7.94µM*	?	?	?
CNC1=CN=C(c2ccccc2)c2cc(Cl)ccc2N1	.	4.1%[59 µM]	.	.	.
Cc1ccc(S(=O)(=O)NCCC(=O)N2CCN(C/C=C/c3ccccc3)CC2)cc1	0.0%	9.6%[12.7 µM]	11.9%	-1.1%	-13.5%
CC(C)(C)S(=O)(=O)/C(C#N)=C/c1sccc1C1OCCO1	-7.0%	0.2%	-10.6%	-12.8%	70.8µM*
CC(C)c1ccc(C2c3c(-c4ccccc4O)n[nH]c3C(=O)N2CCc2ccccc2)cc1 (stereo not drawn)	.	10.8%[59 µM]	31.1%	-0.9%	-9.4%
Cc1ccc(NC(=O)COc2coc(CN3CCc4ccccc43)cc2=O)c(C)c1	-14.7%	?	-19.2%	50.1µM*	?
Cc1cc2c(s1)c1cnn(Cc3c(Cl)cccc3Cl)c(=O)c1n2C	.	.	.	.	-26.0%
O=c1c(-c2ccccc2)c(-c2ccccc2)oc2cc(O)cc(O)c12	.	41.0%[0.501 µM]	-17.9%	70.8µM*	?
Cn1cccc1C(=O)N1CCC[C@@]2(CCN(C(=O)Nc3cccc(F)c3)C2)C1	.	-2.4%[12.7 µM]	.	.	.
CCc1nc(C)cn1S(=O)(=O)c1cc(C)c(OC)cc1C	.	50.1µM*	39.4%	-2.8%	-2.8%
O=C(O)c1ccc(/C=C2\SC(=S)N(NC(=O)c3ccccc3)C2=O)cc1	.	?	30.1%	-20.1%	-7.4%
CC(=O)Nc1ccccc1-c1nc2ccc(C(=O)N3CCN(c4cccc(C)c4)C(C)C3)cc2[nH]c1=O (stereo not drawn)	.	?	34.4%	-28.9%	-31.7%
COc1ccc(C(=O)c2sc(Nc3cc(Cl)ccc3C)nc2N)cc1OC	.	-48.1%[59 µM]	-20.7%	?	22.4µM*
COc1cc(OC)cc(C(=O)N2CCN(C3CCC(C)CC3)CC2)c1 (stereo not drawn)	.	.	?	.	56.2µM*
CC1=NN(c2ccccc2)C(=O)C1N=Nc1cccc(O)c1 (stereo not drawn)	-27.8%	70.8µM*	-15.9%	?	?
Cc1ccc2nc(Cl)c3cc(C(=O)NC4CCCCC4)sc3c2c1	.	4.6%[59 µM]	28.1%	-8.5%	-9.6%
CC(C(=O)Nc1cc([N+](=O)[O-])ccc1Cl)N1CCN(c2ccc(O)cc2)CC1 (stereo not drawn)	?	7.94µM*	70.8µM*	-34.3%	25.1µM*
COc1ccc(N=Nc2cc(OC)c(N)cc2OC)cc1	.	.	50.1µM*	.	44.7µM*
CCOc1ccc2nc3cc(N=Nc4ccc(N)nc4N)ccc3c(N)c2c1	.	.	?	.	56.2µM*
CCC(C(=O)O)C1CCC(C)C(C(C)C(O)C(C)C(=O)C(CC)C2OC3(C=CC(O)[C@@]4(CC[C@](C)(C5CC[C@@](O)(CC)C(C)O5)O4)O3)C(C)CC2C)O1 (stereo partly drawn)	.	0.7%[2.33 µM]	.	.	.
SMILES	L3MBTL1 block	G9a block	HP1b binding inh	BAZ2B block	JMJD2A Tudor inh
N#Cc1nc(-c2ccco2)oc1N1CCc2ccccc2C1	.	?	?	25.1µM*	?
CC1(C)OC(c2ccccc2)=C/C(=C\C=N\NC(=O)c2ccncc2)O1	-29.0%	42.9%[12.7 µM]	6.9%	70.8µM*	-29.0%
COc1ccc(/C=C/C(=O)N2CCC(c3nc4ccccc4o3)CC2)cc1	.	-7.3%[59 µM]	10.0%	-28.4%	-26.5%
CC(=O)N=Cc1c(C)c(C#N)c(=O)n(C)c1O	.	44.7µM*	33.6%	-30.6%	-15.2%
COc1cccc(Cn2c(=O)c(-c3ccccc3)nc3cnc(N4CCNCC4)nc32)c1	.	2.2%[0.501 µM]	.	.	.
Cc1ccc(C)c(N2CCN(C(=S)Nc3ccc4nc(N5CCOCC5)cc(C)c4c3)CC2)c1	.	-34.5%	25.6%	.	-7.1%
CCC(C)NC(=O)CC1Oc2ccc(Cl)cc2NC1=O (stereo not drawn)	.	44.7µM*	47.1%	10.5%	-10.6%
N#Cc1nc(NCCO)nc(Nc2ccccc2)n1	.	.	.	.	-28.3%
O=C(NCCc1nc2ccccc2n1CCO)C1CCCCC1	.	.	.	.	-11.3%
Clc1ccccc1-c1ccc2ncnc(NCCN3CCOCC3)c2c1	.	-0.8%[0.501 µM]	.	.	.
Oc1ccc(C=Nc2ccc(N3CCOCC3)cc2)c(O)c1	.	1.58µM*	?	?	22.4µM*
NC(=O)c1c(N)sc2c1CCCC2	0.0%	2.51µM*	1.8%	?	-32.1%
S=c1[nH]ncn1/N=C/c1cccs1	.	7.94µM*	32.3%	-36.8%	4.47µM*
COc1ccc(S(=O)(=O)n2c([N+](=O)[O-])cnc2C)cc1OC	10.3%	56.2µM*	71.7%	79.4µM*	?
CC(C)c1ccc(Nc2ncnc3c2c(-c2ccccc2)cn3-c2ccccc2)cc1	.	-4.7%[59 µM]	56.1%	0.6%	-11.9%
Cc1ccc(-n2c(N)c(C(=O)NCc3cccnc3)sc2=S)cc1	-12.9%	10µM*	?	0.0%	-23.0%
c1ccc(-c2nnc(SCc3nc4ccccc4[nH]3)n2Cc2ccco2)nc1	-3.6%	50.1µM*	14.5%	?	?
Nc1c(C(=O)NC2CCCC2)c2nc3ccccc3nc2n1/N=C/c1ccco1	.	-6.2%	15.5%	4.1%	-6.0%
COc1cccc(C(=O)N2CCN(C3CCN(Cc4ccccc4)CC3)CC2)c1OC	.	?	22.4µM*	17.8µM*	0.794µM*
CCn1c(=O)cc(SCC(=O)NCCc2cccc(C)c2)c2ccccc21	.	-35.3%[59 µM]	17.8%	-14.9%	-10.1%
COc1ccccc1NNC(=O)c1cccnc1Oc1ccccc1	-11.6%	7.08µM*	11.9%	3.7%	-14.9%
ClC(CCN1CCN(Cc2ccccc2)CC1)c1ccccc1 (stereo not drawn)	.	.	10.9%	.	50.1µM*
COc1ccc(NCc2cc3ccccc3[nH]c2=O)cc1	-5.8%	50.1µM*	-8.7%	?	?
